Laboratory results: PubChem BioAssay AID1159580 (chemical genetic matrix, 2015)
Values joined by “and” are separate entries in the source; they are usually repeats but may differ in a detail not shown here. Equal entries are not always repeated. Hit rate of the full screen: of about 5,500 compounds, about 2,000 (36%) were called active. Not shown: some 18% with an inconclusive outcome. Some of the results follow. Unmarked numbers belong to inactive results. No stated cut-off is given here; in the data, active means normalized growth mostly below about 0.91 (no sharp cut-off); inconclusive means no clear call, values can overlap the other calls; inactive means mostly above about 0.92.

Assay: chemical genetic growth profiling, strain panel (AID 1159580);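 further: tested at 20 µM; growth read once vehicle control cultures reached saturation at 30 °C; 1 = growth at the plate median or of vehicle wells; lower values mean less growth of the strain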
Details: S. cerevisiae deletion strains, growth OD

CC(CN(C)C)CN1c2ccccc2CCc2ccccc21 (stereo not given)
normalized growth (locus YAL013W, strain DEP1, hits give low values): 1
normalized growth (locus YAL021C, strain ccr4, hits give low values): 0.893 (active)
normalized growth (locus YAL026C, strain drs2, hits give low values): 0.982
normalized growth (locus YAL030W, strain snc1, hits give low values): 0.977
normalized growth (locus YAL040C, strain CLN3, hits give low values): 1.03
normalized growth (locus YBL061C, strain skt5, hits give low values): 0.984
normalized growth (locus YBR009C, strain hhf1, hits give low values): 0.972
normalized growth (locus YBR021W, strain FUR4, hits give low values): 1.01
normalized growth (locus YBR023C, strain chs3, hits give low values): 0.975
normalized growth (locus YBR171W, strain sec66, hits give low values): 0.963
normalized growth (locus YBR229C, strain ROT2, hits give low values): 1.01
normalized growth (locus YBR231C, strain swc5, hits give low values): 0.976
normalized growth (locus YBR279W, strain paf1, hits give low values): 0.988
normalized growth (locus YCL011C, strain gbp2, hits give low values): 0.973
normalized growth (locus YCL016C, strain dcc1, hits give low values): 0.974
normalized growth (locus YCL029C, strain bik1, hits give low values): 1.02
normalized growth (locus YCL061C, strain MRC1 (second series), hits give low values): 1.01
normalized growth (locus YCL061C, strain MRC1, hits give low values): 0.986
normalized growth (locus YCL069W, strain vba3, hits give low values): 0.969
normalized growth (locus YCR088W, strain abp1, hits give low values): 0.977
normalized growth (locus YDL005C, strain med2, hits give low values): 0.973
normalized growth (locus YDL035C, strain GPR1, hits give low values): 1.01
normalized growth (locus YDL040C, strain nat1, hits give low values): 0.976
normalized growth (locus YDL074C, strain BRE1, hits give low values): 1.02
normalized growth (locus YDL101C, strain DUN1, hits give low values): 1
normalized growth (locus YDL134C, strain PPH21, hits give low values): 1.01
normalized growth (locus YDL185W, strain tfp1, hits give low values): 1.02
normalized growth (locus YDL192W, strain arf1, hits give low values): 1.01
normalized growth (locus YDR001C, strain nth1, hits give low values): 0.977
normalized growth (locus YDR069C, strain doa4, hits give low values): 0.921
normalized growth (locus YDR101C, strain arx1, hits give low values): 1.02
normalized growth (locus YDR137W, strain rgp1, hits give low values): 1.2 [resistant] (active)
normalized growth (locus YDR150W, strain NUM1, hits give low values): 1.02 and 1.01
normalized growth (locus YDR159W, strain sac3, hits give low values): 0.977
normalized growth (locus YDR162C, strain NBP2, hits give low values): 1.01
normalized growth (locus YDR195W, strain ref2): 0.999
normalized growth (locus YDR297W, strain sur2, hits give low values): 0.975
normalized growth (locus YDR318W, strain mcm21, hits give low values): 1.02
normalized growth (locus YDR334W, strain swr1, hits give low values): 0.946
normalized growth (locus YDR335W, strain msn5, hits give low values): 0.975
normalized growth (locus YDR363W, strain ESC2, hits give low values): 0.993
normalized growth (locus YDR388W, hits give low values): 1.02
normalized growth (locus YDR392W, strain spt3, hits give low values): 0.96
normalized growth (locus YDR502C, strain sam2, hits give low values): 1.03
normalized growth (locus YEL003W, strain gim4, hits give low values): 0.965
normalized growth (locus YEL037C, strain rad23, hits give low values): 0.954
normalized growth (locus YEL061C, strain CIN8 (second series), hits give low values): 0.96
normalized growth (locus YEL061C, strain CIN8, hits give low values): 1.01
normalized growth (locus YER002W, strain NOP16, hits give low values): 1.01
normalized growth (locus YER015W, strain faa2, hits give low values): 0.961
normalized growth (locus YER016W, strain bim1, hits give low values): 0.975
normalized growth (locus YER110C, hits give low values): 1.02
normalized growth (locus YER111C, strain swi4, hits give low values): 0.974
normalized growth (locus YER155C, strain BEM2 (second series), hits give low values): 0.948
normalized growth (locus YER155C, strain BEM2, hits give low values): 1
normalized growth (locus YER167W, strain BCK2, hits give low values): 1.01
normalized growth (locus YFR010W, strain ubp6, hits give low values): 0.954
normalized growth (locus YGL078C, strain dbp3, hits give low values): 1.01
normalized growth (locus YGL086W, strain mad1, hits give low values): 1.01
normalized growth (locus YGL167C, strain pmr1, hits give low values): 0.98
normalized growth (locus YGL173C, strain kem1, hits give low values): 0.972
normalized growth (locus YGL227W, strain vid30, hits give low values): 0.978
normalized growth (locus YGL240W, strain doc1, hits give low values): 0.969
normalized growth (locus YGL248W, strain PDE1, hits give low values): 0.996
normalized growth (locus YGL253W, strain hxk2, hits give low values): 0.977
normalized growth (locus YGR078C, strain PAC10, hits give low values): 1.01
normalized growth (locus YGR135W, strain pre9, hits give low values): 1.02
normalized growth (locus YGR229C, strain SMI1, hits give low values): 0.978
normalized growth (locus YGR252W, strain gcn5, hits give low values): 0.97
normalized growth (locus YHR013C, strain ard1, hits give low values): 0.833 (active)
normalized growth (locus YHR027C, strain rpn1, hits give low values): 0.966
normalized growth (locus YHR030C, strain SLT2, hits give low values): 1.02 and 0.988
normalized growth (locus YHR079C, strain IRE1 (second series), hits give low values): 1.01
normalized growth (locus YHR079C, strain IRE1, hits give low values): 0.981
normalized growth (locus YHR094C, strain hxt1, hits give low values): 1.01
normalized growth (locus YHR129C, strain ARP1, hits give low values): 1.01
normalized growth (locus YHR142W, strain chs7, hits give low values): 0.971
normalized growth (locus YHR200W, strain rpn10, hits give low values): 1.03
normalized growth (locus YIL066C, strain RNR3, hits give low values): 1
normalized growth (locus YIL073C, strain SPO22, hits give low values): 1.07
normalized growth (locus YIL125W, strain kgd1, hits give low values): 1.01
normalized growth (locus YIR030C, strain dcg1, hits give low values): 1.01
normalized growth (locus YJL092W, strain hpr5, hits give low values): 0.936
normalized growth (locus YJL095W, strain BCK1 (second series), hits give low values): 0.984
normalized growth (locus YJL095W, strain BCK1, hits give low values): 0.984 and 0.986
normalized growth (locus YJL115W, strain asf1, hits give low values): 0.957
normalized growth (locus YJL129C, strain trk1, hits give low values): 0.973
normalized growth (locus YJL134W, strain LCB3, hits give low values): 1
normalized growth (locus YJL154C, strain vps35, hits give low values): 0.978
normalized growth (locus YJL164C, strain tpk1, hits give low values): 0.973
normalized growth (locus YJL166W, strain qcr8, hits give low values): 0.963
normalized growth (locus YJL168C, strain set2, hits give low values): 1.02
normalized growth (locus YJL187C, strain SWE1 (second series), hits give low values): 0.988
normalized growth (locus YJL187C, strain SWE1, hits give low values): 0.965
normalized growth (locus YJR043C, strain POL32, hits give low values): 1
